Records with an inconclusive call do not appear. Unmarked numbers belong to inactive results. The source made the active and inactive calls. The call rests on the fitted dose curve; in most records, active means well fitted activation curve with a large enough effect in the repeat runs; inconclusive means weak or mixed curves; inactive means flat fitted curve, though single readings scatter.
On the % scale 0 is the no-effect control and ±100 the full control effect.

The assay is described as follows: Caspase-3/7 induction in HepG2 cells by small molecules, qHTS assay (AID 1346978). Further: nearly all actives have a fitted effect of over 15% in size. The following applies: HepG2 caspase-3/7 activation, Caspase-Glo luminescence, 17 h; series mostly up to 92.4 µM; caspase activation: at the top concentration. From the text:
National Center for Advancing Translational Sciences [NCATS] NIH Chemical Genomics Center [NCGC] U.S. Environmental Protection Agency [EPA] National Institutes of Environmental Health Sciences [NIEHS] National Toxicology Program [NTP] Assay overview: Apoptosis is a process of programmed cell death and plays a central role in the development of multicellular organisms. It is a highly regulated process and induces cell death by activating caspases, which are the members of cysteine aspartic acid-specific protease (caspase) family. Caspases involved in apoptosis are classified by their mechanism of action as initiator caspases (caspase-2, -8, -9 and -10) and executioner caspases (caspase-3, -6, and -7). Inhibition of apoptosis results in number of cancers, autoimmune diseases, inflammatory diseases and viral infection. To identify small molecule compounds that induce apoptosis, a homogeneous, luminescent Caspase-Glo 3/7 assay was used. Wild type HepG2 cells were used to screen Tox21 libraries for identifying caspase-3/7 activity inducers.
Assay Protocol Summary: HepG2 cells were dispensed at 2,000 per well in 5uL of culture medium into white solid bottom 1536-well plates (Corning Life Sciences, Corning, NY) using a Multidrop Combi (Thermo Scientific, Waltham, MA) dispenser. The assay plates were incubated at 37 C and 5% CO2 for 5hr, and then 23nL of compounds dissolved in DMSO and positive control were transferred using a Pintool station (Wako, San Diego, CA). The assay plates were incubated at 37C and 5% CO2 for 17hr. For caspase-3/7 activity read, 4uL of Caspase-Glo 3/7 reagent (Promega Corporation, Madison, WI) was added to each well of the assay plates using Flying Reagent Dispenser (FRD, Aurora Discovery, San Diego, CA) and incubated the assay plates at room temperature for 30min. The luminescence signal was quantified using a ViewLux plate reader (Perkin Elmer, Shelton, CT).
(In general: qHTS replaces the single test concentration by a dilution series.)
With `O=C(O)c1ccccn1`, the result was inactive.

For `CCC(C)(CC)c1cc(NC(=O)c2c(OC)cccc2OC)on1`, the outcome was inactive.

For the molecule `CC(C)(C)OOC(C)(C)C`, the molecule was classed as inactive.

In the case of `CCOC(=O)c1ccccc1C(=O)OCC`, the call was inactive.

With `COP(N)(=O)SC` (stereo not given), the call was inactive.

For `C1CN2CCN1CC2`, the result was inactive.

Take `Cc1[nH]c(=O)n(C(C)(C)C)c(=O)c1Cl`: the molecule was called inactive.

In the case of `CNC(=O)Oc1ccccc1OC(C)C`, the result was inactive.

Turning to `CCC[N+](=O)[O-]`, the molecule was called inactive.

`c1ccc(-c2ccccc2)cc1`: the outcome was inactive.

For the molecule `C=CCO`, the outcome was inactive.

Take `CC(=O)C=C(C)C`: the outcome was inactive.

Take `O=[N+]([O-])c1ccc(Oc2ccc(Cl)cc2Cl)cc1`: the molecule was called inactive.

Regarding `CCC12COCN1COC2`, the molecule was called inactive.

On to `CC(C)(C)OOC(=O)c1ccccc1`, for which the call was inactive.

In the case of `CCN(CC)CCO`, the result was inactive.

With `CC(C)NC(=O)N1CC(=O)N(c2cc(Cl)cc(Cl)c2)C1=O`, the molecule was called inactive.

As to `c1ccc2c(c1)oc1ccccc12`, the call was inactive.

`C=CC(N)=O`: the “caspase activation” value is -0.0212%.

Consider `CCOP(=S)(OCC)Oc1cnc2ccccc2n1`, for which the molecule was classed as inactive.

Turning to `OCCN(CCO)CCO`, the molecule was classed as inactive.

Regarding `CCCCCCCCCCCC#N`, the outcome was inactive.

On to `C1CC2OC2CC1C1CO1` (stereo not given), for which the molecule was classed as inactive.

For `NCC(O)c1ccc(O)cc1` (stereo not given), the outcome was inactive.

On to `Clc1ccccc1Cl`, for which the molecule was called inactive.

For the molecule `CCCCOC(=O)c1ccccc1C(=O)OCCCC`, the call was inactive.

Turning to `COc1ccc2c3c1O[C@H]1[C@@H](O)C=C[C@H]4[C@@H](C2)N(C)CC[C@@]341`, the call was inactive.

Regarding `CC(NC(C)(C)C)C(=O)c1cccc(Cl)c1` (stereo not given), the molecule was classed as inactive.

For `CCCN(CCC)N=O`, the outcome was inactive.

With `NCCc1ccc(O)cc1`, the outcome was inactive.

As for `C=C(C)CCl`, the call was inactive.

On to `CCOP(=S)(OCC)SCCSCC`, for which the outcome was inactive.

Take `CCCCCCCCCl`: the call was inactive.

Consider `O=c1[nH]c(=O)[nH]c(=O)[nH]1`, for which the molecule was classed as inactive.

For `CC(Br)C(=O)O` (stereo not given), the molecule was classed as inactive.

Take `Nc1ccccc1C(=O)O`: the call was inactive.

On to `COC(=O)NC(=S)Nc1ccccc1NC(=S)NC(=O)OC`, for which the outcome was inactive.

For `CC(Oc1ccc(Cl)cc1Cl)C(=O)O` (stereo not given), the result was inactive.

Take `CCCCN(CC)C(=O)SCCC`: the molecule was called inactive.

For `CN=C=S`, the outcome was inactive.

Values taken from PubChem BioAssay (Tox21).
